The results in this text go back to PubChem BioAssay (NCI).

Each structure is given as a SMILES string. About 83,000 compounds went through this panel and 20% of them were active in at least one assay; those are over-represented in the sample as a whole.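 Compound tested at a single concentration for 48 hours in 96-well plates; a percent growth value below 10 was scored as active.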 Active and inactive are the calls of the source.

The subject of the assay is CCRF-CEM leukemia. Nature of the assay: NCI-60 one-dose screen, 48 h (100 = growth as untreated, 0 = no growth, -100 = all killed). To be noted: 10 µM unless noted.
Regarding `O=C(Nc1nc2ccccc2s1)Nc1ccccc1Cl`, the growth was 97.5% (inactive).

Consider `Cc1ccc(C(=O)Nc2cc(-n3ccnc3C)cc(C(F)(F)F)c2)cc1C#Cc1cnc2cccnn12`, for which the growth was 5.01% (active).

`O=C(c1ccc(O)cc1)C1[C@H](c2ccc(Cl)cc2)[C@@H](c2ccccc2)NC12C(=O)Nc1ccccc12` (stereo partly specified): the growth is -7.04% (active).

With `COc1ccc(-c2nc3ccc(-c4nnc(SCC(=O)Nc5ccc(/C(C)=N\O)cc5)o4)cc3[nH]2)cc1`, the growth was 55.6% (inactive).

Take `C[C@H]1[C@@H](CC(=O)N[C@@H](Cc2coc3ccccc23)B(O)O)O[C@@H]2OC3(C)CC[C@H]4[C@H](C)CC[C@@H]1[C@@]24O3`: the growth was -0.752% (active).

On to `Cc1cc(C(NC(=O)C2CC3(CC(Nc4cccc5c4C(=O)N(C4CCC(=O)NC4=O)C5=O)C3)C2)c2ccc3c(c2)OC(F)(F)O3)c(O)c2ncccc12` (stereo unspecified), for which the growth is -7.69% (active).

For `NC(=O)c1ccc(-c2ccc3ncnc(N4CCc5cc(F)c(Cl)cc54)c3c2)cn1`, the growth was 44.2% (inactive).

Consider `CCN1C(=O)N(CC)C2NNC(Sc3c(C(=O)O)c4ccccc4n(CCC(C)C)c3=O)=NC21` (stereo unspecified), for which the growth was 7.16% (active).

On to `COc1ccc2[nH]c(O)c(N=Nc3nc(-c4ccc(Cl)cc4)cs3)c2c1`, for which the growth is 15.7% (inactive).

In the case of `CC[C@]12C=CCN3CC[C@@]4(c5ccc(OC)cc5N(C)[C@H]4[C@@](O)(C(=O)OC)[C@@H]1OC(=O)CCCC[P+](c1ccc(F)cc1)(c1ccc(F)cc1)c1ccc(F)cc1)[C@@H]32`, the growth is 19.9% (inactive).

With `COc1cccc(/C=C/c2nc3ccccc3c(=O)n2CC(=O)Nc2ccccc2)c1`, the growth is 90.1% (inactive).
